From PubChem BioAssay AID1645886 (National Center for Advancing Translational Sciences (NCATS), 2021)
In all, about 16,000 compounds went through this assay and about 260 (1.6%) were called active. Roughly 14% stayed inconclusive and do not appear here. Calls follow the shape of the dose curve; as a rule, active = well fitted inhibition curve with a large enough effect; inconclusive = small, poorly fitted or top-dose-only effect; inactive = no such curve, though single readings can be large or run the other way. Many of the other results were omitted from the sample, so actives are more common in it than they were. The source holds several records for some structures; these can differ, active in one and inactive in another.

Molecular target: Rap guanine nucleotide exchange factor 4 (Homo sapiens) (UniProt Q8WZA2)
Sequence (Q8WZA2 whole entry, looked up): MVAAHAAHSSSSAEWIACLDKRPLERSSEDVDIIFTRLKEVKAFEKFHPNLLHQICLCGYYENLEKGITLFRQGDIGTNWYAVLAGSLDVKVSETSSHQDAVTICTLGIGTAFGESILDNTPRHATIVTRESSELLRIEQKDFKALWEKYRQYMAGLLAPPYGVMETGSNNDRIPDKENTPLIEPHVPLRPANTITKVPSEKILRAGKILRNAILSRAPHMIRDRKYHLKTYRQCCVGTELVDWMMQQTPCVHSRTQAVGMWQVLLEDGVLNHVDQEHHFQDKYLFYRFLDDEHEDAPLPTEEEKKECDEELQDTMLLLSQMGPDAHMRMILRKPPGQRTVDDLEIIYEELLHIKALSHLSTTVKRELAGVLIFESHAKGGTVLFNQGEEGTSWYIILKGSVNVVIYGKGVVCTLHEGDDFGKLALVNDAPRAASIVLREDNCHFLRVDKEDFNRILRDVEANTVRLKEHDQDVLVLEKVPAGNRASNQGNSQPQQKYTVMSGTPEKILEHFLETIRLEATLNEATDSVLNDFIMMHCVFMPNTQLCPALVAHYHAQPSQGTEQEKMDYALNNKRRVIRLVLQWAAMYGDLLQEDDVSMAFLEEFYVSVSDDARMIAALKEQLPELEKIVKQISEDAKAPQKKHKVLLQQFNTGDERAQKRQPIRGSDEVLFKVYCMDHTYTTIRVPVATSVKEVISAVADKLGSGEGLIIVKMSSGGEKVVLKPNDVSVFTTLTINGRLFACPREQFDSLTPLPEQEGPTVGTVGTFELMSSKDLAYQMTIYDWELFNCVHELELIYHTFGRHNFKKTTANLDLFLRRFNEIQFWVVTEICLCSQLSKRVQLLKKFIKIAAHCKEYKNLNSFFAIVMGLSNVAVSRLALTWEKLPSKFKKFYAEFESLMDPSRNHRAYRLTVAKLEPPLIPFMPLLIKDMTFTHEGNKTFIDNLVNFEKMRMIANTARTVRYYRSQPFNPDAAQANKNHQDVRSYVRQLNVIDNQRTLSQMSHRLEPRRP
Assay: Validation qHTS for antagonist of cAMP-regulated guanine nucleotide exchange factor 4 (EPAC2); also: nearly all actives have a fitted effect of over 40% in size
Conditions: EPAC2 Rap1B BODIPY-GDP exchange, fluorescence; series mostly up to 112 µM; activity, negative = inhibition: at the top concentration
Text: Principle Investigator: Xiaodong Cheng Ph.D. The University of Texas Medical Branch, […], TX MLPCN Grant: NS066510 In multi-cellular eukaryotic organisms, the effects of cAMP are transduced by two ubiquitously-expressed intracellular cAMP receptors, the classic protein kinase A/cAMP-dependent protein kinase (PKA/cAPK) and the more recently discovered exchange protein directly activated by cAMP/cAMP-regulated guanine nucleotide exchange factor (EPAC/cAMP-GEF). Both PKA and EPAC are ubiquitously expressed in all tissues, and an increase in intracellular cAMP levels will lead to the activation of both PKA and EPAC. Therefore, careful dissections of the individual role and relative contribution of EPAC and PKA within the overall cAMP signaling in various model systems are critical for further elucidating the mechanism of cAMP signaling. To date no EPAC-specific antagonists and agonist, as well as isoform-specific agonists have been reported, and developing EPAC-specific pharmacological probes to determine the physiological functions that EPAC play in the overall cAMP-mediated signaling remains a major challenge within the research field. Furthermore, identified regulators of EPAC may lead to new mechanism-based therapeutic strategies specifically targeting the EPAC / cAMP-signaling components as EPAC has been implicated to play important roles in major human pathological conditions such as diabetes, heart disease, and cancer. This qHTS will be used to screen the Molecular Libraries Small Molecule Repository (MLSMR) as a concentration-titration series using the NCGC unique quantitative screening (qHTS) platform to find activators for EPAC1. In addition, this assay will also be used as a counterscreen for the EPAC2 qHTS. This fluorescent based assay is developed and validated for EPAC1 that measures exchange using EPAC effector Rap1 complex with BODIPY-GDP, a GDP analog with a tethered fluorophores. Activators are identified by monitoring the change in fluorescence signal as the exchanged free BODIPY-GDP has a reduced fluorescence compared to Rap1-bound BODIPY-GDP. Increase in signal (activation) is the desired outcome for the EPAC1 agonist while no activity in this assay is desired for the EPAC2 agonist counterscreen. Reference: [1] de Rooij, J., Zwartkruis, F. J., Verheijen, M. H., Cool, R. H., Nijman, S. M., Wittinghofer, A., and Bos, J.L. (1998) Nature 396, 474-477.
Briefly, three uL of reagents (100 nM EPAC2, 250 nM RAP1B-BODIPY-GDP, 50 uM GDP) were dispensed into a 1536-well Greiner black solid-bottom medium binding assay plate. Controls and test compounds (23 nL) were transferred to the plate via a Kalypsys pin tool equipped with a 1536-pin array. The plates were centrifuged at 1,000 rpm for 15 seconds followed by 5 minute incubation at room temperature. The assay plates were read at 5 minute intervals for 30 minutes in the ViewLux plate reader using 480nm excitation and 540nm emission filters. The results were normalized to the agonist positive control of 6.5 mM cAMP.
Potency is read from the fitted curve at half-maximal effect.

Compound | activity, negative = inhibition | Potency
CC(=O)O[C@]1(C(C)=O)CC[C@H]2[C@@H]3CCC4=CC(=O)CC[C@]4(C)[C@@]3(F)[C@@H](O)C[C@@]21C | -8.39% (inactive) | –
CN1CCN(c2ncc3nc(-c4ccc(Cl)cc4)c(=O)n(-c4ccccc4)c3n2)CC1 | -24.2% (inactive) | –
Cc1nnc(C(=O)NC(C)(C)c2nc(C(=O)NCc3ccc(F)cc3)c(O)c(=O)n2C)o1 | 13.2% (inactive) | –
O=c1c(O)c(Br)ccc2c(Br)c(O)c(O)c(O)c12 | 6.67% (inactive) | –
COc1ccc(NC(=O)N2CC3(CCN(C(C)=O)CC3)C2)cc1 | -19.7% (inactive) | –
CC(C)c1cc(C(=O)N2CCOc3ccc(CN4CCC(Oc5cccnc5)CC4)cc3C2)n[nH]1 | -9.89% (inactive) | –
CCS(=O)(=O)N(C)[C@@H]1c2cc(C#N)ccc2OC(C)(C)[C@H]1O | -18.9% (inactive) | –
COc1ccccc1CN1CC2(CCN(S(=O)(=O)c3ccccc3)CC2)C1 | -22.4% (inactive) | –
Cc1nc2cnc(N3CCNCC3)nc2n(CCc2ccccc2)c1=O | -20.3% (inactive) | –
COCCn1c(=O)c(-c2ccccc2)nc2cnc(N3CCOCC3)nc21 | -0.915% (inactive) | –
Cc1ccc(-c2ccnc(-n3ncc(C(=O)N(C)Cc4cccc5ncccc45)c3C3CC3)n2)o1 | 5.35% (inactive) | –
O=C(c1cn(CC2CCCN(Cc3cc4ccccc4s3)C2)nn1)N1CCCC1 (stereo not drawn) | -18.8% (inactive) | –
O=C(/C=C/c1cccc(F)c1)NC1CC1 | 28.6% (inactive) | –
O=C1c2c(O)cccc2[C@@H]([C@@H]2O[C@H](CO)[C@@H](O)[C@H](O)[C@H]2O)c2cc(CO)cc(O)c21 | -22.2% (inactive) | –
Nc1nc2c(ncn2[C@@H]2O[C@H](COP(=O)(O)OP(=O)(O)OP(=O)(O)O)[C@@H](O)C2O)c(=O)[nH]1 (stereo partly drawn) | 13.3% (inactive) | –
c1cncc(-c2nc(N3CCNCC3)c3ccccc3n2)c1 | -21.5% (inactive) | –
O=C(c1cccc(F)c1)N1CCC2(CCCN(Cc3ccncc3)C2)CC1 | -16.9% (inactive) | –
COc1ccc2c(=O)cc(-c3ccccc3)oc2c1O | -30.4% (inactive) | –
COc1ccc2[nH]cc(CCNc3nc(-c4cccc(NS(C)(=O)=O)c4)nc4ccccc34)c2c1 | -18.1% (inactive) | –
O=C1CCC[C@@H]2C[C@@]3(C[C@@H]4CCN1[C@H]24)Nc1ccccc1NC3=NCc1ccccc1 | 8.03% (inactive) | –
Oc1c(Cl)cc(Cl)c(Cl)c1Cc1c(O)c(Cl)cc(Cl)c1Cl | – | 44.7 µM (active) and inactive
O=S(=O)(c1ccccc1)N1CCC2(CC1)CN(Cc1nccs1)C2 | -23.4% (inactive) | –
Cc1noc(C)c1-c1cc(NCc2cccnc2)ncn1 | -28.3% (inactive) | –
CC(C)=CC1C(C(=O)O)C1(C)C (stereo not drawn) | -11.1% (inactive) | –

Compound | activity, negative = inhibition | Potency
CC1(C)S[C@@H]2[C@H](NC(=O)COc3ccccc3)C(=O)N2C1C(=O)OCc1ccccc1 (stereo partly drawn) | -12% (inactive) | –
CS(=O)(=O)Nc1cccc(-c2cncnc2Nc2ccccc2)c1 | -7.64% (inactive) | –
O=c1c(-c2ccc(F)cc2)nc2cnc(N3CCNCC3)nc2n1Cc1cccs1 | -29.2% (inactive) | –
O=C(c1cccc(Cn2cccn2)c1)N1CCOc2c(cc(-c3csc4ccccc34)cc2OC2CCOC2)C1 (stereo not drawn) | -25.5% (inactive) | –
CCOc1ccc2nc(N3CCCN(CCCn4cccn4)CC3)nc(C)c2c1 | -5.1% (inactive) | –
CC(O)[C@@H](N)C(=O)O (stereo partly drawn) | 12.4% (inactive) | –
CC1(C)OC2CC3C4CCC5=CC(=O)CCC5(C)C4(F)C(O)CC3(C)[C@]2(C(=O)CCl)O1 (stereo partly drawn) | -11.2% (inactive) | –
CC1OC(OCC2OC(Oc3c(-c4ccc(O)c(O)c4)oc4cc(O)cc(O)c4c3=O)C(O)C(O)C2O)[C@@H](O)C(O)C1O (stereo partly drawn) | -11.8% (inactive) | –
CC(=O)NC(=O)c1ccccc1O | 23.4% (inactive) | –
COCc1c(C(=O)NC2CCCCC2)cnn1-c1nccc(-c2ccccc2OC)n1 | -15.1% (inactive) | –
COC(=O)N1CCC2(CCCN(Cc3ccccc3OC)C2)CC1 | -12.2% (inactive) | –
O=C1c2ccccc2C(=O)C1c1ccccc1 | – | inactive
O=C(c1cnccn1)N1CCC[C@@]2(CCN(Cc3ccncc3)C2)C1 | -20.6% (inactive) | –
Oc1cc2c(cc1O)CN(C(=S)NCCc1ccc(Cl)cc1)CCC2 | – | 56.2 µM (active) and inactive
CC(N)(C(=O)O)c1ccc(-c2nn[nH]n2)cc1 (stereo not drawn) | 3.75% (inactive) | –
c1cncc(CNc2ccnc(-c3ccc4c(c3)OCO4)n2)c1 | -16.8% (inactive) | –
COc1ccccc1C(=O)N[C@@H]1c2ccccc2C2(CCN(C(=O)c3csnn3)CC2)[C@H]1OC | -9.95% (inactive) | –
Cc1nc2cnc(N3CCN(C)CC3)nc2n(C[C@H]2CCCO2)c1=O | -7.61% (inactive) | –
COc1ccc(CC(N)C(=O)NC2C(O)[C@H](n3cnc4c(N(C)C)ncnc43)O[C@@H]2CO)cc1 (stereo partly drawn) | -11.5% (inactive) | –
N#Cc1cccc(-c2ccc3ncnc(NCc4cccs4)c3c2)c1 | -7.28% (inactive) | –
COc1ncc2nc(-c3ccc(Cl)cc3)c(=O)n(-c3ccccc3)c2n1 | -19.4% (inactive) | –
CC(=O)OCC(=O)C1CCC2C3CCC4=CC(=O)CC[C@@]4(C)C3CC[C@]12C (stereo partly drawn) | -10.5% (inactive) | –
CC(=O)O[C@]1(C(C)=O)CC[C@H]2[C@@H]3C=C(C)C4=CC(=O)CC[C@]4(C)[C@H]3CC[C@@]21C | -0.525% [at 56.6 µM] (inactive) | –
O=C(OCc1ccccc1)c1ccc(O)cc1 | -30.8% (inactive) | –
